# Screens: PubChem, National Center for Advancing Translational Sciences (NCATS)
# HCMV inh: blocks human cytomegalovirus replication; 410,000 compounds, 4.5% hits; AID 1259415; activity change, negative = inhibition, % at 57.5 µM; HFF cells, HCMV-luciferase reporter, 72 h; stronger effect = lower value; in the data active means activity change below about -60%; inconclusive means no clear call, values can overlap the other calls; inactive means above about -39%; further: on the % scale 0 is the no-effect control and ±100 the full control effect
#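 HFF cells seeded 16 h at 37C, treated with compounds, infected with luciferase-reporter HCMV at MOI 1 PFU/cell; luciferase read at 72 h post infection, normalized to buffer-only and Salinomycin controls.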
# Pf growth 96h: P. falciparum growth inhibition at 96 hours; P. falciparum luciferase reporter growth, 96 h; Potency, µM (doses to about 28.7 µM), for inactives: top-dose activity change, negative = inhibition, usual class: inhibitors; 320,000 compounds, 6.9% hits; further: potency means the concentration at half of the fitted maximal effect; on the % scale 0 is the no-effect control and ±100 the full control effect
#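 Parasite growth measured via integrated firefly luciferase reporter in P. falciparum. Infected erythrocytes at 2% hematocrit, 0.05% parasitemia final were treated 96 hours at 37 C under 5% CO2, and luminescence was read.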
# Sm TGR inh: inhibitors of Schistosoma mansoni thioredoxin glutathione reductase | Q962Y6 | purified TGR, DTNB reduction, TNB absorbance 405 nm | Potency, µM (doses to about 114 µM), for inactives: at the highest dose activity change, negative = inhibition, hits mostly inhibitors | 360,000 compounds, 3% hits | AID 485364; further: potency means the concentration at half of the fitted maximal effect; on the % scale 0 is the no-effect control and ±100 the full control effect; nearly all actives have a fitted effect of over 60% in size
#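 Kinetic colorimetric format: TGR-catalysed, NADPH-driven DTNB reduction monitored via TNB absorbance. Enzyme dispensed at 20 nM; compound exposure 15 min at room temperature before reaction start.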
# HCV inhibitor: HCV inhibition; Potency, µM (series often up to 41.8 µM), for the others: at the top dose activity change, negative = inhibition, usual class: inhibitors; Huh7.5.1 HCVcc-Cre infection, luciferase reporter, 44 h; 340,000 compounds, 3.4% hits; further: potency means the concentration at half of the fitted maximal effect; on the % scale 0 is the no-effect control and ±100 the full control effect
#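 HCVcc-Cre virus at an moi near 0.5 was added right after compound to cells cultured 4 h from seeding (1,000 cells/well). Luciferase activity was determined 44 h later, 15 min after substrate addition at RT.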
# Pf growth 48h: P. falciparum growth inhibition at 48 hours (one generation) | P. falciparum luciferase growth in erythrocytes, 48 h | Potency, µM (highest dose often 28.7 µM), without a hit: top-dose activity change, negative = inhibition, usual class: inhibitors | 310,000 compounds, 5.9% hits; further: potency means the concentration at half of the fitted maximal effect; on the % scale 0 is the no-effect control and ±100 the full control effect
#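 Here the parasites carry a stable luciferase gene and grow inside erythrocytes in Albumax-based RPMI medium with compound for one erythrocytic cycle. Activity is scored as loss of luminescent signal.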
# SARS PLpro yeast: blocks SARS-CoV papain-like protease in a yeast assay | S. cerevisiae expressing SARS-CoV PLpro, growth rescue | Potency, µM (titrated, usually from 32.9 µM), inactives show top-dose activity, positive = growth rescue, usual class: activators | 330,000 compounds, 0.19% hits | AID 485353; calls by dose curve; further: potency means the concentration at half of the fitted maximal effect; 0% is about no effect; nearly all actives have a fitted effect of over 55% in size
# Numbers without * were called inactive; ? = inconclusive; nt = no result given; [ ] = another dose, or the depositor's remark. This is a sample that favours compounds with a hit; in the whole collection about 15% have one here. Unless noted, the call rests on the fitted dose curve; in most records, active means well fitted curve in the direction sought with a large enough effect; inconclusive means small, poorly fitted or top-dose-only effect, or another doubt; inactive means no such curve, though single readings can be large; an effect the other way counts as inactive or inconclusive.
SMILES,HCMV inh,Pf growth 96h,Sm TGR inh,HCV inhibitor,Pf growth 48h,SARS PLpro yeast
N#Cc1c(Br)n(C2OC(CO)C(O)C2O)c2ncnc(N)c12 (centres undefined),-94.9*,nt,nt,?,nt,nt
COc1ccc(C=C(C#N)C(=O)c2ccccc2)cc1,42.2,nt,nt,nt,nt,nt
COc1cccc(OC)c1C(=O)Nc1sc2c(c1C(N)=O)CCN(Cc1ccccc1)C2,-6.9,?,-14.8%,-5.7%,?,1.1%
O=c1cccccc1NCc1ccccc1,-32.9,1.3%,35.5µM*,-0.8%,nt,15.4%
CC(=O)N1N=C(c2c(-c3ccccc3)c3cc(C)ccc3[nH]c2=O)CC1c1ccco1 (centres undefined),-38.3,5.22µM*,-26.1%,?,14.7µM*,-6.4%
O=C(c1ccc(F)cc1Cl)N1CCN(CCc2ccccc2)CC1,9.8,8.28µM*,-4.8%,7.0%,5.2%,1.9%
CC(C)S(=O)(=O)NC(=O)C1(C)CCN1C(=O)Cc1ccccc1 (centres undefined),-31.9,nt,nt,nt,nt,nt
COc1cc(NC(=O)COn2nnc3ccc(S(C)(=O)=O)cc32)cc(OC)c1,-68.0*,?,34.8%,-17.4%,-3.2%,5.9%
NC(=S)NNc1ccnc2cc(Cl)ccc12,-13.3,?,6.8%,-29.8%,2.94µM*,-4.0%
Cn1c(=O)oc2cc(S(=O)(=O)NCCC(=O)N3CCN(c4ccccc4)CC3)ccc21,-7.7,13.1µM*,6.4%,3.6%,?,-1.9%
CCCCC1=CC2=CC(=O)C(C)(OC(=O)CC)C(=O)C2=CN1CCc1ccc(Br)cc1 (centres undefined),-23.7,?,-17.8%,-19.8%,9.28µM*,3.3%
O=C(CCC(=O)c1ccccc1)Nc1ccc(F)c(Cl)c1,-6.7,nt,-1.1%,nt,nt,nt
O=C(Nc1ccc(F)cc1)c1nc(S(=O)(=O)Cc2ccccc2)ncc1Cl,-111.8*,54.2%,6.31µM*,8.91µM*,6.5%,-8.7%
O=C(Cc1ccccc1[N+](=O)[O-])c1ccccc1,-5.8,nt,nt,nt,nt,nt
Cc1ccc(/C=N/Nc2ccc(C(=O)O)cc2)s1,-73.3*,333.0%,0.6%,4.8%,61.2%,0.1%
O=C(O)c1ccc(Cl)c2c1C1C=CCC1C(c1ccccn1)N2 (centres undefined),nt,-20.5%,?,nt,nt,24.3%
O=C(NNc1nc2ccccc2s1)Nc1ccc(F)cc1,0.0,131.9%,0.1%,4.9%,92.8%,-0.9%
CN(C)S(=O)(=O)c1ccc(-c2csc(N/N=C/c3ccc(O)cc3)n2)cc1,?,0.0657µM*,-18.8%,10µM*,0.329µM*,1.6%
COCCn1c(-c2ccccc2)csc1=Nc1cccnc1,-37.3,?,2.6%,8.91µM*,?,-9.2%
Cc1ccc(NC(=O)CNc2ccccc2N2CCCC2=O)cc1S(=O)(=O)N1CCCCC1,46.8,9.28µM*,-12.4%,?,10.4µM*,0.0%
O=C(CCCN1C(=O)c2cccc3cccc(c23)C1=O)NCc1cccs1,?,3.9%,6.3%,2.1%,-2.7%,2.4%
Cc1ccccc1NC(=O)/C(C#N)=C/c1ccc[nH]1,198.9,11.7µM*,-10.3%,0.6%,0.9%,23.5%
COCCNC(=O)CCCn1c(SCC(=O)Nc2ccc(F)cc2)nc2c(sc3ccccc32)c1=O,-13.2,nt,0.5%,nt,nt,nt
CC(=O)N1CCN(C(C(=O)Nc2c(C)cccc2C)c2cccc(F)c2)CC1 (centres undefined),-13.3,nt,nt,nt,nt,nt
Cc1ccc2nsnc2c1NC(=O)CCl,-24.0,?,44.7µM*,-16.5%,?,4.6%
COC(=O)C1=C(N)Oc2cc(C)n(CCc3ccccc3)c(=O)c2C1c1cccnc1 (centres undefined),-0.2,?,-5.9%,?,10.4µM*,0.2%
O=c1[nH]c(=O)n2c(c1-c1ccccc1)OC(CBr)C2 (centres undefined),-16.1,nt,nt,nt,nt,nt
O=C(Nc1ccc(F)cc1)C(c1cc2ccccc2o1)N1CCN(C(=O)c2ccco2)CC1 (centres undefined),18.6,nt,nt,nt,nt,nt
Nc1ccc2c3c(cccc13)-c1ccccc1-2,21.4,nt,nt,?,nt,nt
